High-throughput results deposited in PubChem by several laboratories.
PTK2B oligo ant: Pyk2 (human) oligomerization antagonism | Q14289 | Q293 cells, Pyk2 FERM NanoBiT luminescence; hits give low values | z-score (the deposit names both 25 µM and 10 µM) | actives 0.83% (n = 99,000) | AID 1347419;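 active = Z-score of -3 or lower, scaled per plate to the spread of control and sample wells; inactive = z-score above -3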;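 also: negative z-score means lost luminescence so less FERM oligomerization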
Target sequence (Q14289 whole entry, looked up): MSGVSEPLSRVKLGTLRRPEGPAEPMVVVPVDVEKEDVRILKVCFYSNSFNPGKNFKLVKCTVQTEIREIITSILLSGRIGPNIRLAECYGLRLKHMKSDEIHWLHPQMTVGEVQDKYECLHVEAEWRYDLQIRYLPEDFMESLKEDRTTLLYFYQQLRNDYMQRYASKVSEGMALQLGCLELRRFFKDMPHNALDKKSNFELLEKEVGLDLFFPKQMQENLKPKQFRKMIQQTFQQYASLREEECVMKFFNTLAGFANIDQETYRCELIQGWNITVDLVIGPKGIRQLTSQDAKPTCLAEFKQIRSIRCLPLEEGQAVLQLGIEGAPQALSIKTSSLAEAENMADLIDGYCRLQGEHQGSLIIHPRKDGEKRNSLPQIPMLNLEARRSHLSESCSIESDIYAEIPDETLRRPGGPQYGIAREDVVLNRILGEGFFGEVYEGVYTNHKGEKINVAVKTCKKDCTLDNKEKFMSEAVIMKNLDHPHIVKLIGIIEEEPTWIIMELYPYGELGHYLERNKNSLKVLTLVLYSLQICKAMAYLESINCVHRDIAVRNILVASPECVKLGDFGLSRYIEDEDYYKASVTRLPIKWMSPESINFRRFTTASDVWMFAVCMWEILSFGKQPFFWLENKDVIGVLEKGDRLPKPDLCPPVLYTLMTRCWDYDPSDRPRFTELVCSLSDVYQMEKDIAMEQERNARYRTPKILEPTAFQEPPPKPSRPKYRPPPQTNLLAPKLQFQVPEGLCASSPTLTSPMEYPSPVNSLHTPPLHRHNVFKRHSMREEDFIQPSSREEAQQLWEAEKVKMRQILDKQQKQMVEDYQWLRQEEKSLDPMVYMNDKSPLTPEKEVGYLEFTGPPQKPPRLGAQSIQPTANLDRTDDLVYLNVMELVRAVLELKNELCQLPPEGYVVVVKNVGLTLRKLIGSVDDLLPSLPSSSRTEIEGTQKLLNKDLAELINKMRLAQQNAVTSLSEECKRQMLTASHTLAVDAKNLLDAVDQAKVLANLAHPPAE
CYP2C9 activ: increases human cytochrome P450 2C9 activity. P11712. recombinant CYP2C9, luciferin-H conversion, luminescence; hits give high values; factor 1 = untreated enzyme, 0 = blocked. activation factor at 5 µM. actives 1.4% (n = 96,000);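 active = activation factor of 2 or more for CYP2C9 at a 5 µM dose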
CYP2C9 inh: inhibitors of human CYP2C9; P11712; CYP2C9 Supersomes, luciferin-H conversion, luminescence; inhibition, % at 5 µM; actives 20% (n = 96,000);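 active = blocking of liver enzyme CYP2C9 beyond about 50% at 5 µM, limit read from the data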
CYP2C19 activ: activators of human cytochrome P450 2C19; P33261; recombinant CYP2C19, luciferin-H EGE luminescence; hits give high values; 0 = fully inhibited enzyme, 1 = untreated enzyme; activation factor at 5 µM; 96,000 tested, under 10 active;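 active = activation factor of at least 2 at 5 µM in the primary screen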
CYP2C19 inhib: inhibitors of human CYP2C19; CYP2C19 Supersomes, luciferin-H EGE luminescence, 30 min; inhibition, % at 5 µM; actives 21% (n = 96,000);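 active = CYP2C19 inhibition above a set limit at 5 µM in the primary screen, cut at about 50% in these data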
Cav32 inh: human Cav3.2 channel inhibition, primary screen | O95180 | Cav3.2-expressing cells, Fluo-4 calcium fluorescence FDSS; hits give low values | B-score at 10 µM | actives 4% (n = 100,000);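 active = single-dose well whose peak fluorescence ratio is a statistical outlier from its plate by either plate-standardised score or position-corrected B-score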
Each line names hits and unclear results; the compound was inactive in the other large screens. Rows were chosen to be rich in hits. Some 27% of all compounds tested hit in one or more screens of this group.

COc1ccc(-c2nnc(SCC(=O)Nc3ccccc3)n2C)cc1	none
Cc1ccc(CNC(=O)CCS(=O)(=O)c2cccc3nonc23)cc1	none
C=CCNC(=O)CN(c1ccccc1OCC)S(=O)(=O)c1ccc(C)cc1	CYP2C9 inh 68, CYP2C19 inhib 66
C=CCn1cnc2c(NCc3ccccc3)ncnc21	CYP2C19 inhib 69.8
Cc1cc(C)nc(N2CCC(CNC(=O)CCc3ccccc3)CC2)n1	none
Cc1csc(NC(=O)CSc2nnc(-c3cccs3)n2C)n1	CYP2C19 inhib 52
COc1cc(C(=O)NCC(C)C)c([N+](=O)[O-])cc1OC	none
Nc1nnc(SCc2ccc(F)cc2)n1-c1ccccc1	none (no result: CYP2C9 activ, CYP2C9 inh, CYP2C19 activ, CYP2C19 inhib)
CCOC(=O)c1sc2nc[nH]c(=O)c2c1C	none
CCCNC(=O)c1onc(CSc2cccc(OC)c2)c1C(=O)NCCC	none (no result: PTK2B oligo ant, CYP2C9 activ, CYP2C9 inh, CYP2C19 activ, CYP2C19 inhib)
CCN(CC)CCNC(=O)c1c(O)c2cc(OC)c(OC)cc2[nH]c1=O	none (no result: CYP2C9 activ, CYP2C9 inh, CYP2C19 activ, CYP2C19 inhib, Cav32 inh)
COc1ccc(C2N(c3cc(Cl)ccc3OC)C(=O)C3CCCN32)cc1OC (centres undefined)	CYP2C9 activ 2 (no result: PTK2B oligo ant)
Cc1cccc(N(Cc2cc3ccccc3[nH]c2=O)C(=O)c2ccco2)c1C	none
Cc1ccc(S(=O)(=O)Nc2cc(C(=O)Nc3cc(C)cc(C)c3)ccc2Cl)cc1	CYP2C9 inh 80, CYP2C19 inhib 57, Cav32 inh -5.3
Cc1cccc(CSC2=CS(=O)(=O)c3ccccc3N2)c1	CYP2C9 inh 64, CYP2C19 inhib 54
O=c1c2ccccc2nc(COc2ccccc2)n1/N=C/c1ccco1	CYP2C9 inh 79, CYP2C19 inhib 62
CCCCc1cn([C@@H](CCCCNC(=O)OC(C)(C)C)C(=O)N2CCN(C(=O)OC(C)(C)C)CC2)nn1	none (no result: PTK2B oligo ant, CYP2C9 activ, CYP2C9 inh, CYP2C19 activ, CYP2C19 inhib)
CC1CCN(c2oc(-c3ccccc3Cl)nc2C#N)CC1	CYP2C9 inh 87, CYP2C19 inhib 86
COC(=O)C1=CN(C2CC2)C=C(C(=O)OC)C1c1ccc(C(=O)OC)cc1	none
O=C(Cc1cccs1)Nc1cccnc1	none
O=C(Nc1ccc(Cl)cn1)C1CCCN1S(=O)(=O)c1ccccc1 (centres undefined)	CYP2C9 inh 80
CCCNc1nc(C)cc(-c2cc(-c3ccc(Cl)cc3)on2)n1	none (no result: PTK2B oligo ant, CYP2C9 activ, CYP2C9 inh, CYP2C19 activ, CYP2C19 inhib)
O=C(Nc1ccc(Cl)cc1)[C@@H]1[C@@H]2C(=O)N(c3ccc(Cl)cc3)C(=O)[C@@H]2[C@H]2C=CC=NN21	CYP2C9 inh 59, Cav32 inh -5.8
C/C(=N\NC(=O)CN1CCOCC1)C(C)(C)C	none
CC(C)NC(=O)c1ccccc1NC(=O)C1CCCO1 (centres undefined)	none
Cc1occc1-c1nnc(SCC(=O)NCc2cccs2)n1-c1ccc(F)cc1	CYP2C9 inh 63.0
COC(=O)c1ccc(CSc2nc3ccccc3c(=O)n2CC(C)C)o1	CYP2C9 inh 57, Cav32 inh -4.7
Cc1c(NS(=O)(=O)c2ccccc2)c(=O)n(-c2ccccc2)n1C	CYP2C19 inhib 53.4
Oc1ccc(Cl)cc1/C=N/c1nccs1	Cav32 inh -3.4
COCCN(CC(=O)NCc1ccc(OC)cc1)C(=O)CCC(=O)Nc1nccs1	none
CC1CCN(c2nc3c(c(=O)[nH]c(=O)n3C)n2CCSc2nc3ccccc3o2)CC1	none (no result: PTK2B oligo ant)
CC1CN(c2ccccc2)C(=O)CS1 (centres undefined)	none
CSc1ccccc1C(=O)NCc1ccc2c(c1)OCO2	CYP2C19 inhib 94
COc1ccccc1-c1nc(C#N)c(N2CCCCCC2)o1	none
Cn1ccnc1SCC(=O)Nc1cc(C(F)(F)F)ccc1N1CCOCC1	none
O=C(NCSc1ccnc(SCNC(=O)c2ccc(F)cc2)n1)c1ccc(F)cc1	none
COc1ccccc1C1C2C(=O)N(c3ccccc3)C(=O)C2ON1c1ccccc1 (centres undefined)	CYP2C9 inh 86, CYP2C19 inhib 77
CCc1ccc2[nH]c(O)c(N=Nc3nc(-c4ccccc4)cs3)c2c1	none
C=CCn1c(SC(C)CC)nc(O)cc1=O (centres undefined)	PTK2B oligo ant -4.5, CYP2C19 inhib 98
Cc1cc(C)cc(-n2c(C)cc(/C=N/NC(=O)CSc3ncccn3)c2C)c1	Cav32 inh -6.78
Cc1cccc(Nc2ncccc2C(=O)NCc2cccs2)c1C	CYP2C9 inh 56.7
COc1cc(CCC(=O)OCc2nnc(-c3ccccc3)o2)cc(OC)c1OC	CYP2C9 inh 82, CYP2C19 inhib 64
Nc1nc(-c2ccc(Cl)cc2Cl)cn1N	none
O=S(=O)(c1ccc(Cl)cc1)n1c(Cc2ccccc2)nc2ccccc21	none (no result: CYP2C9 activ, CYP2C9 inh, CYP2C19 activ, CYP2C19 inhib, Cav32 inh)
CCc1nnc(NC(=O)C(NS(=O)(=O)c2ccc3c(c2)OCCO3)C(C)C)s1 (centres undefined)	CYP2C9 inh 90, CYP2C19 inhib 95
CCOC(=O)c1[nH]c(C)c(C(=O)N2CCN(c3ccc(F)cc3)CC2)c1C	CYP2C9 inh 77, CYP2C19 inhib 79
COC(=O)c1ccc(Cl)c(NC(=O)CN(c2ccc3c(c2)OCO3)S(C)(=O)=O)c1	CYP2C9 inh 87, CYP2C19 inhib 90
C=CC[N+](C)(C)C/C(Cl)=C(\Cl)c1ccccc1	CYP2C9 inh 54.8
Clc1ccc2nc(CN3CCCc4ccccc43)cn2c1	CYP2C9 inh 93, CYP2C19 inhib 88
CCOC(=O)c1c(NS(C)(=O)=O)sc2c1CCC(C)C2 (centres undefined)	CYP2C9 inh 57.1, Cav32 inh -10.2
COC(=O)C1=CNC=C(C(=O)OC)C1c1ccccc1Cl	CYP2C9 inh 70, CYP2C19 inhib 84
Cc1ccc(Cl)cc1N(Cc1ccc(C(=O)NCc2cccnc2)cc1)S(=O)(=O)c1ccccc1	CYP2C9 inh 58.5 (no result: Cav32 inh)
COc1ccc(NC(=S)N(CCc2nc3cc(C)c(C)cc3[nH]2)Cc2cccnc2)cc1	none
CC1=CC(=NOC(=O)/C=C/c2ccccc2)C=C(C)C1=O	none
CC1(C)Cc2c(sc(/N=C/N3CCCC3)c2C#N)C(C)(C)N1	none (no result: CYP2C9 activ, CYP2C9 inh, CYP2C19 activ, CYP2C19 inhib)
CC(=O)Nc1ccc(S(=O)(=O)Nc2ccc(S(=O)(=O)N3CCCCCC3)cc2)cc1	CYP2C9 inh 81.5
O=C(NC(=S)NCCc1ccccc1)c1ccccc1	none
CCOc1ccc(-c2n[nH]c(C)c2-c2ccccc2OC)c(O)c1	none
O=C(OCc1nnc(-c2ccccc2)o1)C1=COCCO1	CYP2C19 inhib 51
OC(Cn1cccn1)c1ccccc1 (centres undefined)	none
COc1cc(CCCN2C(N)=NC[C@@H]2Cc2ccccc2)cc(OC)c1OC	none (no result: PTK2B oligo ant, CYP2C9 activ, CYP2C9 inh, CYP2C19 activ, CYP2C19 inhib)
